Experimental data: PubChem BioAssay (NCI)
Values joined by “and” are separate entries in the source; they are usually repeats but may differ in a detail not shown here. Equal values may be shown once. About 83,000 compounds went through this panel and 20% of them were active in at least one assay; those are over-represented in the sample as a whole.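 48-hour exposure, single concentration, 96-well plates; percent growth endpoint where 0 means no net growth. Active: below 10.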 Active and inactive are the calls of the source.

Tested on: MDA-MB-468 breast
Assay: NCI-60 one-dose screen, 48 h (100 = growth as untreated, 0 = no growth, -100 = all killed)
Conditions: 10 µM unless noted

Row | Structure (SMILES) | growth
1 | O=[N+]([O-])c1c(Cl)cc(Cl)c([N+](=O)[O-])c1Cl | 15% (inactive)
2 | COC(=O)[C@@H](C)C[C@H](Cc1ccccc1)NC(=O)c1nc([C@@H](C[C@H](C(C)C)N(C)C(=O)[C@@H](NC(=O)[C@H]2CCCCN2C)C(C)C)OC(C)=O)sc1C(C)C | 20.7% (inactive)
3 | CC1(C)[C@H](O)[C@H](F)C[C@@]2(C)Oc3ccc(C(=O)Nc4ccc5c(c4)NC(=O)C54CCN(CCCCC#N)CC4)cc3C[C@H]12 | 7.2% (active)
4 | CC1(C)N=C(N)N=C(N)N1c1cccc(CCCCc2ccc(Cl)c(S(=O)(=O)F)c2)c1 | 75.8% (inactive)
5 | Cc1ccc2oc(=O)c3c(c2c1)OC(N)=C(C#N)C3c1ccco1 (stereo not given) | 91.4% (inactive)
6 | Cc1cc(N(CCCl)CCCl)ccc1/C=N\NC(=O)c1cccnc1 | -30.4% (active) and -38.6% (active)
7 | C1CCC([PH+](C2CCCCC2)C2CCCCC2[PH+](C2CCCCC2)C2CCCCC2)CC1.O=C(C1[CH-]CCCC1)C1CCCC[N-]1.[Au] (stereo not given) | -40.3% (active)
8 | Clc1ccc2nnnn2n1 | 35.6% (inactive)
9 | NCCc1cc(O)c(O)cc1O | 96.2% (inactive)
10 | COc1ccc(OC)c(/C=C/[N+](=O)[O-])c1 | -59.3% (active)
11 | COS(=O)(=O)c1ccccc1 | 114% (inactive)
12 | CC(C)(C)N(Cc1ccccc1)N=O | 93.2% (inactive)
13 | CC(=O)[O][Hg][c]1ccccc1 | -83.8% (active)
14 | CCC[CH2][Sn]([CH2]CCC)([CH2]CCC)[O]c1ccc(Cl)cc1Cl | -98.7% (active)
15 | COc1cc(/C=C\[N+](=O)[O-])ccc1OCc1ccccc1 | 6.8% (active)
16 | NC(CCl)CCl | 96.8% (inactive)
17 | COC(=O)[C@@H](C)C[C@H](Cc1ccccc1)NC(=O)c1nc([C@@H](C[C@H](C(C)C)N(C)C(=O)[C@@H](NC(=O)[C@H]2CC(=O)CCN2C)C(C)C)OC(C)=O)sc1C(C)C | 7.54% (active)
18 | Cc1cc(NC(=O)CCc2ccc(N3C(N)=NC(N)=NC3(C)C)cc2)ccc1S(=O)(=O)F | 32.4% (inactive)
19 | CCOC(=O)c1ccccc1C(=O)OCC | 81% (inactive)
20 | O=C(O)C(O)c1ccc(Cl)cc1 (stereo not given) | 84.9% (inactive) and 112% (inactive)

Row | Structure (SMILES) | growth
21 | CCC(=O)C(CC(C)[N+](C)(C)C)(c1ccccc1)c1ccccc1 (stereo not given) | 85.5% (inactive)
22 | c1cnc2[nH]cc(-c3csc(-c4cn(CCCCN5CCCCC5)c5ccccc45)n3)c2c1 | 98.6% (inactive)
23 | C/C=C/CC(C)C(O)[C@H](NC(=O)[C@@H]1CCCN1C(=O)C(C)(C)NC(=O)CCCCCCCCC)C(=O)N[C@@](C)(CC)C(=O)N[C@@H](CCC(N)=O)C(=O)N[C@H](CCC(N)=O)C(=O)NC(C)(C)C(=O)NC(C)(C)C(=O)N[C@@H](CCC(N)=O)C(=O)N[C@H](CC(C)C)C(=O)N[C@H](CO)CC(C)C (stereo not given in full) | -53.4% (active) and 16.1% (inactive)
24 | COC(=O)N[C@H]1CCc2c(Br)c(OC)c(OC)c(OC)c2-c2ccc(SC)c(=O)cc21 | -23.7% (active)
25 | O=C(CC1(O)C(=O)Nc2ccc(Br)cc21)c1ccc(C(=O)NCC2CCC3(CC2)OOC2(CCCCC2)OO3)cc1 (stereo not given) | 48.7% (inactive)
26 | O=C(O)C(O)C(O)C1[O][Sb]([c]2ccc([N+](=O)[O-])cc2)[O]C1CO (stereo not given) | 98.2% (inactive)
27 | ClCCN(CCCl)c1ccc(/C=N\N=C\c2ccc(N(CCCl)CCCl)cc2)cc1 | 50% (inactive)
28 | O=S(=O)(c1ccc(O)cc1)c1ccccc1O | 108% (inactive)
29 | CC[C@H](C)[C@H](NC(=O)c1ccccn1)C(=O)N(C)[C@H](C[C@@H](OC(C)=O)c1nc(C(=O)N[C@@H](Cc2ccccc2)C[C@H](C)C(=O)OC)cs1)C(C)C | -7.06% (active)
30 | COCC1OC2OC3C(COC)OC(OC4C(COC)OC(OC5C(COC)OC(OC6C(COC)OC(OC7C(COC)OC(OC8C(COC)OC(OC1C(O)C2O)C(O)C8O)C(O)C7O)C(O)C6O)C(O)C5O)C(O)C4O)C(O)C3O (stereo not given) (tested in a mixture with another compound) | 105% (inactive)
31 | Cc1ccc(N2CCN(CCC#N)CC2)cc1 | 105% (inactive)
32 | C[C@]12CC[C@H](O)C[C@@H]1CC[C@@H]1[C@@H]2CC[C@]2(C)OC(=O)CC[C@@H]12 | 106% (inactive)
33 | CC12CC(=O)C3(SC#N)C(CCC4=CC(=O)CCC43C)C1CCC2=O (stereo not given) | 24.5% (inactive)
34 | CC(C)C1c2ccc(O)cc2Oc2nc(N)c(C#N)c(N)c21 (stereo not given) | 90% (inactive)
35 | [Cl][Hg][c]1cc[c]([Hg][Cl])o1 | -0.231% (active)
36 | CNC(=O)Oc1cccc(C(F)(F)F)c1 | 110% (inactive)
37 | CCCCNCCc1ccccn1 | 117% (inactive)
38 | COc1cc[c]([Hg][Cl])cc1 | -62.8% (active)
39 | CC1=C2C(=C[C@@](C)(C=O)[C@@H]2O)C(=O)[C@](C)(O)C12CC2 | -66.7% (active)
40 | CN(Cc1cccnc1)N=O | 103% (inactive)
